Consider 12 compounds from PubChem BioAssay (NCATS).

Molecules are shown by their SMILES. Results filed as inconclusive are left out. Where a call stands in place of a potency, no number is given. A number with no mark means an inactive call. Activity calls are given as the source filed them. Calls follow the shape of the dose curve; as a rule, active = well fitted cell-killing curve with a large enough effect; inconclusive = small, poorly fitted or top-dose-only effect, or effect the other way; inactive = no such curve, though single readings can be large or run the other way.
Potency is read from the fitted curve at half-maximal effect.

A short description of the assay: Viability qHTS for spleen associated tyrosine kinase inhibitor (SYKi) naive MV4-11 cells (AID 1963823). Also: nearly all actives have a fitted effect of over 40% in size. Particulars: MV4-11 AML viability, CellTiter-Glo luminescence, 72 h; series mostly up to 45 µM. In outline: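 In this viability screen, compounds acted on SYK inhibitor naive MV4-11 cells for three days (72 hr, 37 C). Remaining viable cells were measured by CellTiter-Glo luminescence following a 10 min room-temperature development.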
Background: qHTS replaces the single test concentration by a dilution series.
With `Cc1ccc(OC[C@H](O)[C@H](C)NC(C)C)c2c1CCC2`, the Potency entry is “inactive”.
Take `C=C1CCC2(OC1)OC1CC3C4CC=C5CC(O)CC(O[C@@H]6OC[C@H](OC(=O)C(O)C(C)CC)[C@H](O)[C@H]6O[C@@H]6O[C@@H](C)[C@H](O)[C@@H](O)[C@H]6O)C5(C)C4CCC3(C)C1C2C` (some centres not stated): the viability (% of control) is 76.1% [at 9.25 µM].
Regarding `CCOc1cccc2c1OC(c1ccc(F)cc1)C([N+](=O)[O-])=C2` (configuration not stated), the Potency is 1160 nM (active).
On to `C=C1C(=O)O[C@@H]2[C@H]3C(C)=CC(=O)C3=C(C)CC[C@@H]12`, for which the Potency is 2060 nM (active).
On to `C=C1C[C@]23C[C@H]1[C@@H](O)C[C@H]2[C@@]12C=C[C@H](O)[C@@](C)(C(=O)O1)[C@H]2[C@@H]3C(=O)O`, for which the Potency result is “inactive”.
Turning to `CC1CCC2(C(=O)OC3OC(CO)C(O)C(O)C3O)CCC3(C)C(=CCC4C5(C)CC(O)C(O)C(C)(C(=O)O)C5CCC43C)C2C1(C)O` (configuration not stated), the Potency result was “inactive”.
In the case of `COC(=O)[C@H](O)[C@H]1C(C)(C)[C@H](OC(C)=O)[C@@]2(O)C(=O)[C@]1(C)C1CC[C@]3(C)C(CC(=O)O[C@H]3c3ccoc3)[C@]13O[C@@H]32` (some centres not stated), the Potency entry is “inactive”.
As to `C[C@@H]1CC[C@]2(C(=O)O)CC[C@]3(C)C(=CCC4[C@@]5(C)C[C@@H](O)[C@H](O)[C@@](C)(CO)C5CC[C@]43C)C2[C@]1(C)O` (some centres not stated), the Potency result was “inactive”.
Turning to `COc1ccc(C(=O)O[C@H]2C=COC=C3C=C4C(=O)N(C)C(=S)C(=O)N4[C@@H]32)cc1Oc1cc(C=O)ccc1O`, the Potency is 2820 nM (active).
Take `COc1cc(CC(COC2OC(CO)C(O)C(O)C2O)c2cc(/C=C/CO)cc(OC)c2O)ccc1O` (configuration not stated): the Potency entry is “inactive”.
On to `CC(C)=C1C[C@@]2(C)C(=CC1=O)CC[C@@H](O)[C@@H]2C`, for which the Potency result is “inactive”.
`CC1(C)CCC(C)(C)c2cc(C#Cc3ccc(C(=O)O)cc3)ccc21`: the Potency entry is “inactive”.
